# CYP2C9 act: CYP2C9 (human) activation; activation factor at 5 µM; hit rate 1.4% among 96,000; P11712; recombinant CYP2C9, luciferin-H conversion, luminescence; hits give high values; factor 1 = untreated enzyme, 0 = blocked; AID 1024;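 active = activation factor of 2 or more for CYP2C9 at a 5 µM dose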;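 note: 0 = sulfaphenazole-blocked wells and 1 = vehicle-only wells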
# Target sequence (P11712 whole entry, looked up): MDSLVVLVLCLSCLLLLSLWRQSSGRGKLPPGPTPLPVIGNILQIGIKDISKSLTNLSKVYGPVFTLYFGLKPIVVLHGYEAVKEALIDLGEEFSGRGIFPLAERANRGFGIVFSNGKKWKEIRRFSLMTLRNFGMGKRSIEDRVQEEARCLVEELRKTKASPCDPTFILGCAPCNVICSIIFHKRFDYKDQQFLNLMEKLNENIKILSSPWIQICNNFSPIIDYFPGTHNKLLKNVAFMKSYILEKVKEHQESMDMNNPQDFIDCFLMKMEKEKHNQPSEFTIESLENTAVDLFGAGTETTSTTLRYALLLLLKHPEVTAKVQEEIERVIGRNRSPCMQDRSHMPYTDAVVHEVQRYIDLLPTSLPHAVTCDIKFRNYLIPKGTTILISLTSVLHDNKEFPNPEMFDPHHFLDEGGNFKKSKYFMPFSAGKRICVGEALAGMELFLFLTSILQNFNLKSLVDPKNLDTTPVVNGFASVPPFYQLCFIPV
# sEH inh: inhibitors of human soluble epoxide hydrolase; P34913; recombinant human sEH enzymatic activity assay; inhibition, % at 2 µM; hit rate 0.34% among 91,000; AID 707; in the data active = inhibition above about 80%
# CYP2C19 inh: human CYP2C19 inhibition. P33261. CYP2C19 Supersomes, luciferin-H EGE luminescence, 30 min. inhibition, % at 5 µM. hit rate 21% among 96,000;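 active = CYP2C19 inhibition above a set limit at 5 µM in the primary screen, cut at about 50% in these data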;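 note: plate controls were negative control wells for no effect and 2.5 mM tranylcypromine positive control for full effect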
# CYP2C19 act: activators of human cytochrome P450 2C19; P33261; recombinant CYP2C19, luciferin-H EGE luminescence; hits give high values; 0 = fully inhibited enzyme, 1 = untreated enzyme; activation factor at 5 µM; 96,000 tested, under 10 active; AID 1025;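 active = activation factor of at least 2 at 5 µM in the primary screen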;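 note: 0 = wells with 2.5 mM tranylcypromine and 1 = vehicle-only wells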
# sEH activator: activators of human soluble epoxide hydrolase. P34913. purified human sEH enzymatic activity, activator screen. activation, % at 2 µM. hit rate 0.04% among 91,000. AID 717; in the data active = activation above about 37%
# CYP2C9 inh: blocks human cytochrome P450 2C9; P11712; hit rate 20% among 96,000; AID 777; inhibition, % at 5 µM; CYP2C9 Supersomes, luciferin-H conversion, luminescence;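 active = blocking of liver enzyme CYP2C9 beyond about 50% at 5 µM, limit read from the data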
# Starred values were filed as active, the others as inactive; . = no result given. Hits are enriched below; roughly 27% of the tested compounds scored in any of these assays.
SMILES,CYP2C9 act,sEH inh,CYP2C19 inh,CYP2C19 act,sEH activator,CYP2C9 inh
COC(=O)c1ccc(NC(=O)CN2CCN(c3ccccc3C)CC2)cc1,.,8,.,.,-8,.
CCCCn1c(SCC(=O)c2ccccc2)nc2c1c(=O)[nH]c(=O)n2C,0.3,-7,43,0.6,8,70*
Cc1nc2c(C(=O)NCc3ccc4c(c3)OCO4)c[nH]n2c(=O)c1Cl,0.2,2,-12,1.1,-5,77*
O=S(=O)(NC1=NCCC1)c1cccs1,1.1,0,8,0.9,1,-7
COc1ccccc1N=c1scc(-c2ccc3c(c2)NC(=O)CO3)n1CC1CCCO1 (stereo not drawn),0.8,.,27,0.7,.,21
CCOc1cc(C)c(C(C)C)cc1S(=O)(=O)NCc1ccccn1,1.1,7,22,0.8,-12,-12
O=C(COC(=O)[C@H](Cc1ccccc1)NC(=O)c1ccco1)NCc1ccccc1,0.1,13,71*,0.3,-12,91*
Cc1cc2oc(=O)cc(CN3CCN(S(=O)(=O)c4ccc5c(c4)OCCO5)CC3)c2cc1C,0.2,.,58*,0.4,.,84*
CCOc1ccc(C(=O)N(C)C2CCS(=O)(=O)C2)cc1 (stereo not drawn),1.1,-15,-9,1.1,19,-12
O=S(=O)(c1ccc(Oc2ncnc3scc(-c4ccccc4)c23)cc1)N1CCOCC1,0.3,8,72*,0.3,-6,73*
Cc1ccc(S(=O)(=O)C2(C(=O)Nc3ccc(F)cc3)CC2)cc1,0.9,-7,46,0.5,4,12
O=C1Nc2ccc(F)cc2C12SCCS2,2.3*,-3,43,0.6,2,-127
O=C(NCCCN1CCOCC1)C1CC(=O)N(C2CCCCC2)C1 (stereo not drawn),1,-11,40,0.6,10,1
O=C(c1ccco1)N1CCC(c2ccccc2)C1 (stereo not drawn),0.5,.,78*,0.2,.,51*
O=C(NCc1ccc2c(c1)OCO2)C1CCCN1C(=O)Nc1cccc(Cl)c1 (stereo not drawn),0.6,.,35,0.7,.,41
COc1ccc(CN(CCCN2CCOCC2)C(=O)Nc2ccccc2)cc1OC,0.4,.,25,0.8,.,57*
O=C(Nc1cccc(Cl)c1)c1ccc2c(=O)n3c(nc2c1)CCCCC3,0.4,-8,26,0.7,6,63*
CCN(Cc1ccccc1)C(c1cc2ccc(C)cc2[nH]c1=O)c1nnnn1CCOC (stereo not drawn),0.4,0,7,0.9,-2,55*
CC(Sc1nnc(-c2cccs2)n1Cc1ccccc1)C(=O)NCc1ccc2c(c1)OCO2 (stereo not drawn),0.2,10,48,0.5,-13,85*
O=C1CC(N(O)c2ccccc2)C(=O)N1Cc1ccccc1 (stereo not drawn),1,.,78*,0.2,.,1
Cc1ccc(C)c(NC(=S)N2CCC(c3nc4ccccc4s3)CC2)c1,0.5,2,37,0.6,0,48
CC1=CC(C)(C)N2C(=O)C3(SCC(=O)N3c3ccc(O)cc3)c3cc(C)cc1c32 (stereo not drawn),0,.,87*,0.1,.,97*
CC1(C)N=C(SCC(=O)Nc2ccc(Cl)cc2)C(c2ccccc2)=N1,0.3,-2,77*,0.2,-1,68*
O=C(O)c1ccc2c(c1)C(c1ccccc1)OC2=O (stereo not drawn),0.8,.,-6,1.1,.,18
O=C(c1ccccc1F)N1CCN(Cc2ccccc2F)CC1,0.4,-34,96*,0,32,59*
SMILES,CYP2C9 act,sEH inh,CYP2C19 inh,CYP2C19 act,sEH activator,CYP2C9 inh
c1ccc(COc2ccc(Oc3nc(N4CCCCC4)nc(N4CCOCC4)n3)nn2)cc1,0.4,.,88*,0.1,.,59*
CCC(C)(C)NC(=O)C(c1ccc(OC)cc1)N(Cc1cccs1)C(=O)CCC(=O)Nc1cc(C)on1 (stereo not drawn),.,3,.,.,0,.
Cc1cccc(S(=O)(=O)c2c(N)n(/N=C/c3ccccc3)c3nc4ccccc4nc23)c1,0.5,-9,2,1,6,55*
COC(=O)C(NC(=O)c1ccc(C)cc1)(Nc1cccc(C)n1)C(F)(F)F (stereo not drawn),.,8,.,.,-7,.
Cc1ccc(CNC(=O)c2sc3nc4c(c(C(F)(F)F)c3c2N)CCC4)cc1,0.5,5,14,0.9,-7,48
CCOC(=O)CSc1nnc([C@H](Cc2ccccc2)NC(=O)OC(C)(C)C)o1,1,-4,41,0.6,2,1
CNC(=O)c1ccc(N(Cc2ccccc2C)S(C)(=O)=O)cc1,0.6,-7,57*,0.4,6,43
CC(C)C(NC(=O)COc1ccc2ccccc2c1)C(=O)N/N=C/C=C/c1ccccc1 (stereo not drawn),0.6,6,19,0.8,-8,40
CC1CC(NC(=O)CCn2c(=O)oc3ccccc32)CC(C)(C)C1 (stereo not drawn),0.9,.,20,0.8,.,12
COc1cc(Cl)c(S(=O)(=O)NCCCN2CCOCC2)cc1Cl,1.9,-5,46,0.5,4,-90
O=C(CC1COc2ccccc2O1)NC1CCCCC1 (stereo not drawn),1.9,62,44,0.6,-62,-91
Cc1ccc(NC(=S)N/C(=N/S(=O)(=O)c2ccccc2)c2ccccc2)cc1,0.2,4,20,0.8,-3,82*
CCCCC(CCC(=O)Nc1ccc(C(=O)OC)cc1)C(=O)O (stereo not drawn),.,-14,.,.,15,.
COC(=O)c1sccc1NC(=O)c1ccc(Cl)s1,1,-6,28,0.7,9,3
Cc1cc(C)cc(NC(=O)CSc2nnc(-c3ccccc3)n2N)c1,1,6,7,0.9,-5,-3
Cc1sc(NC(=O)CSc2nnc3scc(-c4ccccc4)n23)c(C#N)c1C,1.1,-4,10,0.9,7,-13
COc1ccc(-c2noc(-c3ccccc3F)n2)cc1,0.4,-8,10,0.9,7,59*
CCc1ccc(C2CC(c3ccccc3)n3ncnc3N2)cc1 (stereo not drawn),0.5,-2,88*,0.1,2,48
CCn1c(SC(C)C)nnc1-c1c[nH]c2ccccc12,0.9,.,81*,0.2,.,9
Cc1cc2c(c(=O)n1Cc1cccnc1)C(Cc1ccccc1)C(C#N)=C(N)O2 (stereo not drawn),0.3,-10,74*,0.3,9,68*
Cc1nn(C)cc1CNC(=O)Nc1ccc(Br)cc1Cl,0.9,56,20,0.8,-57,6
CCOC(=O)C(C(=O)Nc1ccccc1C)C1CCCCC1 (stereo not drawn),0.8,16,35,0.6,-19,24
Cc1ccnc(NC(=O)Nc2cccc(F)c2)c1,0.8,17,33,0.7,-18,16
COc1ccc(N(C)C(=O)CCS(=O)(=O)c2cccc3nonc23)c(OC)c1,0.9,-6,64*,0.4,4,9

# Screens as filed in PubChem.
